{"source": "PubChem BioAssay (NCATS)", "key": {"[1]": {"assay": "qHTS profiling of the MIPE4 collection as inhibitors of Plasmodium falciparum (3D7) proliferation (AID 743344)", "details": "P. falciparum 3D7 in erythrocytes, SYBR Green DNA fluorescence, 72 h; at 28.5 µM unless noted", "outline": "(§1)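 Parasite DNA was quantified by SYBR Green I fluorescence (ex 485, em 535 nm) after overnight lysis in saponin/Triton buffer at room temperature. Cultures at 0.3% parasitemia and 2.5% hematocrit were first exposed to compound for 72 h at 37 C; signals were normalised to artemisinin (0.29 uM) and vehicle wells.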"}, "[2]": {"assay": "qHTS profiling of the MIPE4 collection as inhibitors of Plasmodium falciparum (DD2) proliferation (AID 743345)", "details": "P. falciparum Dd2 in erythrocytes, SYBR Green DNA, 72 h; at 28.5 µM unless noted", "outline": "as §1"}, "[3]": {"assay": "qHTS profiling of the MIPE4 collection as inhibitors of Plasmodium falciparum (DD2) proliferation (Rep 2) (AID 743346)", "details": "P. falciparum Dd2 in erythrocytes, SYBR Green DNA, 72 h; at 28.5 µM unless noted", "outline": "as §1"}, "[4]": {"assay": "qHTS profiling of the MIPE4 collection as inhibitors of Plasmodium falciparum (HB3) proliferation (AID 743347)", "details": "P. falciparum HB3 in erythrocytes, SYBR Green DNA, 72 h; at 28.5 µM unless noted", "outline": "as §1"}, "[5]": {"assay": "High-throughput drug toxicity screening in the BPDCN cell line Gen2.2 (AID 1224824)", "details": "Gen2.2 BPDCN cells; at 45.8 µM (top of the series) unless noted", "outline": "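Gen2.2 cells, 500 per well in phenol red-free RPMI with 10% FBS, exposed to compounds 48 h at 37 C, 5% CO2; viability by CellTiter-Glo luminescence. Percent activity scaled to DMSO (100%) and 9.2 uM bortezomib final (0%).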"}, "[6]": {"assay": "High-throughput drug toxicity screening in the BPDCN cell line Cal-1 (AID 1224825)", "details": "Cal-1 BPDCN cell viability, qHTS; at 45.8 µM (top of the series) unless noted", "outline": "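Percent activity derived from CellTiter-Glo luminescence, scaling DMSO to 100% and 9.2 uM final bortezomib to 0%. BPDCN Cal-1 cells (500/well, RPMI plus 10% FBS) incubated with compounds 48 hours at 37C before reading.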"}, "[7]": {"assay": "qHTS assay for measurement of the activity of small molecule inhibitors on Zika virus induced Caspase-3 activity in human iPSC derived neural progenitor cells (hNPCs) (AID 1224857; active = well fitted curve in the direction sought with a large enough effect; an effect the other way counts as inactive or inconclusive)", "outline": "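Zika virus (2 FFU/cell) infection of human iPSC-derived NPCs, 6 h, following 1 h compound preincubation. Read-out: Caspase-Glo 3/7 luminescence.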"}, "[8]": {"assay": "qHTS Screen of the MIPE 4.0 Collection Against Ewings Sarcoma (RDES) (AID 1259252; active = well fitted curve in the direction sought with a large enough effect; an effect the other way counts as inactive or inconclusive)", "outline": "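CellTiter-Glo luminescence after 48 h compound exposure (titration) gave viability; percent activity used DMSO-treated cells as no inhibition and medium-only wells as full inhibition. Cells grown in RPMI/5% FBS, dosed 4 h post-seeding.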"}, "[9]": {"assay": "qHTS Assay for Identifying Gametocytocidal Compounds (AID 743244; active = well fitted curve in the direction sought with a large enough effect; an effect the other way counts as inactive or inconclusive)", "details": "P. falciparum 3D7 stage III-V gametocytes, alamarBlue, 72 h; max response: stronger effect = lower value", "outline": "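Fluorescence at Ex 525/Em 598 nm, recorded 24 h after alamarBlue addition, reports residual metabolic activity of 3D7 gametocytes (stages III–V) following 72 h compound exposure at 37 °C, 5% CO2.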"}, "[10]": {"assay": "qHTS profiling for inhibitors of Plasmodium falciparum (3D7) proliferation (AID 743322)", "details": "P. falciparum 3D7 proliferation; at 28.7 µM (top of the series) unless noted", "outline": "as §1"}, "[11]": {"assay": "qHTS profiling for inhibitors of Plasmodium falciparum (DD2) proliferation (AID 743323)", "details": "lower = more inhibition; at 28.7 µM (top of the series) unless noted", "outline": "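Parasite DNA quantified by SYBR Green fluorescence (ex 485, em 535 nm) after saponin/Triton lysis and overnight dark incubation. Cultures: 0.3% parasitemia, 2.5% hematocrit, 72 h, 37 C; data scaled between DMSO and 0.29 uM artemisinin.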"}, "[12]": {"assay": "qHTS profiling for inhibitors of Plasmodium falciparum (HB3) proliferation (AID 743324; active = well fitted curve in the direction sought with a large enough effect; an effect the other way counts as inactive or inconclusive)", "details": "Plasmodium falciparum HB3 blood-stage proliferation; at 28.7 µM (top of the series) unless noted", "outline": "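SYBR Green fluorescence (485 ex/535 em) of lysed cultures, incubated overnight at room temperature in the dark, quantifies parasite DNA. Infected erythrocytes at 0.3% parasitemia and 2.5% hematocrit were exposed 72 h; values normalized to DMSO and 0.29 uM artemisinin controls.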"}}, "note": "Inconclusive results are not listed. Activity calls are given as the source filed them. Unless noted, no rule for the calls is given here."}
{"molecule": "CCOC(=O)[C@H](CCc1ccccc1)N[C@@H](C)C(=O)N1CCCC1C(=O)O", "note": "(stereo partly specified); also: potency is read from the fitted curve at half-maximal effect;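 as to max response: % is scaled to controls: 0 for no effect and ±100 for the full control effect; actives lower the fluorescent signal which means gametocytes are killed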", "values": [{"measurement": "parasite growth, % of DMSO control", "setting": "[1]", "value": 53.7, "unit": "%"}, {"measurement": "parasite growth remaining, % of DMSO control (lower = more inhibition)", "setting": "[2]", "value": 91.5, "unit": "%"}, {"measurement": "parasite growth, % of control (lower = inhibition)", "setting": "[3]", "value": 75.7, "unit": "%"}, {"measurement": "growth, % of control", "setting": "[4]", "value": 95.2, "unit": "%"}, {"measurement": "cell viability, % of control (lower = more cytotoxic)", "setting": "[5]", "value": 190, "unit": "%"}, {"measurement": "viability (% of control)", "setting": "[6]", "value": 76.8, "unit": "%"}, {"measurement": "Potency", "setting": "[7]", "value": "inactive"}, {"measurement": "Potency", "setting": "[8]", "value": "20.9 µM (active)"}]}
{"molecule": "O=c1[nH]c(=O)n([C@H]2C[C@@H](O)[C@@H](CO)O2)cc1C(F)(F)F", "values": [{"measurement": "parasite growth, % of DMSO control", "setting": "[1]", "value": 62.3, "unit": "%"}, {"measurement": "parasite growth, % of control (lower = inhibition)", "setting": "[3]", "value": 91.9, "unit": "%"}, {"measurement": "growth, % of control", "setting": "[4]", "value": 36.7, "unit": "%"}, {"measurement": "cell viability, % of control (lower = more cytotoxic)", "setting": "[5]", "value": 118, "unit": "%"}, {"measurement": "viability (% of control)", "setting": "[6]", "value": 13.9, "unit": "%"}, {"measurement": "Potency", "setting": "[7]", "value": "inactive"}, {"measurement": "Potency", "setting": "[8]", "value": "5.26 µM (active)"}]}
{"molecule": "CC(O)=C(C#N)C(=O)Nc1ccc(C(F)(F)F)cc1", "values": [{"measurement": "max response", "setting": "[9]", "value": "27.1% (inactive)"}, {"measurement": "remaining parasite growth % (stronger effect = lower value)", "setting": "[10]", "value": 89.8, "unit": "%"}, {"measurement": "activity, percent of control", "setting": "[11]", "value": 95.5, "unit": "%"}, {"measurement": "remaining proliferation (% of control), lower = more inhibition", "setting": "[12]", "value": 98.9, "unit": "%"}, {"measurement": "parasite growth, % of control (lower = inhibition)", "setting": "[3]", "value": 63.9, "unit": "%"}, {"measurement": "growth, % of control", "setting": "[4]", "value": 83.8, "unit": "%"}, {"measurement": "cell viability, % of control (lower = more cytotoxic)", "setting": "[5]", "value": 75, "unit": "%"}, {"measurement": "viability (% of control)", "setting": "[6]", "value": 81.4, "unit": "%"}, {"measurement": "Potency", "setting": "[7]", "value": "1.18 µM (active)"}, {"measurement": "Potency", "setting": "[8]", "value": "23.5 µM (active)"}]}
{"molecule": "CCCCN(CCCC)CC(O)c1cc(Cl)cc2c1-c1ccc(Cl)cc1C2=Cc1ccc(Cl)cc1", "note": "(stereo unspecified)", "values": [{"measurement": "Potency", "setting": "[9]", "value": "0.059 µM (active)"}, {"measurement": "parasite growth, % of DMSO control", "setting": "[1]", "value": 8.66, "unit": "%"}, {"measurement": "parasite growth, % of control (lower = inhibition)", "setting": "[3]", "value": 11.5, "unit": "%"}, {"measurement": "growth, % of control", "setting": "[4]", "value": 11.8, "unit": "%"}, {"measurement": "cell viability, % of control (lower = more cytotoxic)", "setting": "[5]", "value": 27, "unit": "%"}, {"measurement": "viability (% of control)", "setting": "[6]", "value": 63, "unit": "%"}, {"measurement": "Potency", "setting": "[7]", "value": "inactive"}, {"measurement": "Potency", "setting": "[8]", "value": "inactive"}]}
{"molecule": "COc1cc2nccc(Oc3ccc(NC(=O)Nc4ccc(F)cc4F)c(F)c3)c2cc1OC", "values": [{"measurement": "parasite growth, % of DMSO control", "setting": "[1]", "value": 17.2, "unit": "%"}, {"measurement": "parasite growth remaining, % of DMSO control (lower = more inhibition)", "setting": "[2]", "value": 36.3, "unit": "%"}, {"measurement": "parasite growth, % of control (lower = inhibition)", "setting": "[3]", "value": 46.4, "unit": "%"}, {"measurement": "growth, % of control", "setting": "[4]", "value": 9.7, "unit": "%"}, {"measurement": "cell viability, % of control (lower = more cytotoxic)", "setting": "[5]", "value": 205, "unit": "%"}, {"measurement": "viability (% of control)", "setting": "[6]", "value": 86.2, "unit": "%"}, {"measurement": "Potency", "setting": "[7]", "value": "inactive"}, {"measurement": "Potency", "setting": "[8]", "value": "14.8 µM (active)"}]}
